Laboratory results taken from PubChem BioAssay (EPA / NIEHS).
Activity calls are given as the source filed them. How the source made its calls: active means hit-call score of the fitted dose curve at least 0.9, where 1 is the maximum; inactive means score below 0.9.

Assay: ATG_GATA_CIS: Attagene CIS-FACTORIAL HepG2 Assay for human GATA Binding Protein (AID 2282944)
Conditions: HepG2 GATA cis-element reporter, Attagene multiplex mRNA; actives raise or lower the signal
Experimental: ATG_CIS is a cell-based, multiplexed-readout assay that uses HepG2, a human liver cell line, with measurements taken at 24 hours after chemical dosing in a 24-well plate.ATG_GATA_CIS is one of 52 assay component(s) measured or calculated from the ATG_CIS assay. It is designed to make measurements of mRNA induction, a form of inducible reporter, as detected with fluorescence intensity signals by Reverse transcription polymerase chain reaction (RT-PCR) and Capillary electrophoresis technology.Data from the assay component ATG_GATA_CIS was analyzed into 1 assay endpoint. This assay endpoint, ATG_GATA_CIS, was analyzed with bidirectional fitting relative to DMSO as the negative control and baseline of activity. Using a type of inducible reporter, measures of mRNA for gain or loss-of-signal activity can be used to understand the reporter gene at the transcription factor-level as they relate to the gene GATA1. Furthermore, this assay endpoint can be referred to as a primary readout, because this assay has produced multiple assay endpoints where this one serves a reporter gene function. To generalize the intended target to other relatable targets, this assay endpoint is annotated to the dna binding intended target family, where the subfamily is GATA proteins.
Human liver HepG2 cells are transiently transfected with multiple reporter transcription units (MRTUs) in 6-well plates using FuGene 6 reagent (Roche; 3 ml FuGene/1 mg DNA). The MRTU constructs are regulated by a cis-regulating element (promoter). […] A major difference between the CIS and TRANS system is that in CIS activities of endogenous TFs are measured, whereas the TRANS assay evaluates changes in activities of exogenous, chimeric NR-Gal4 proteins. […] At the end of 24 hour incubation, total RNA was isolated using TriZol reagent (Invitrogen). The isolated RNA is then reverse-transcribed using oligo(dT) primer and Mo-MLV reverse transcriptase (Invitrogen) with DNAse I (Ambion) treatment for 30 min. The one-tenth of the produced cDNA was amplified by PCR using Taq DNA polymerase (Invitrogen) and two reporter sequence-specific primers. The PCR products were fluorescently labeled by primer extension with 6-arboxyfluorescein (6-FAM) 5'-labeled reporter sequence-specific primer (2 min at 95 C, 20 s at 68 C and 10 min at 72 C) and these products were digested with 5U of HpaI (New England Biolabs) for 2h at 37 C. The fragments were purified using Qiaquick PCR columns (Qiagen), analyzed on an ABI 3130xL genetic analyzer (Applied Biosystems) with peak positions identified by using a set of X-rhodamine (ROX)-labeled MapMarker1000 molecular weight standards (BioVentures). The raw capillary electrophoresis data was processed using Attagraph software (Attagene).

Row | SMILES | outcome
1 | O=C(C=Cc1ccccc1)OCc1ccccc1 | inactive
2 | O=c1c2ccccc2oc2ccccc12 | inactive
3 | CCC(C)OC(=O)c1ccc(O)cc1 (stereo not given) | inactive
4 | CCCCC/C=C\C/C=C\CCCCCCCC(=O)OC | inactive
5 | CCCCCC/C=C\CCCCCCCC(=O)O | inactive
6 | O=c1[nH]nc(-c2ccc([N+](=O)[O-])o2)o1 | inactive
7 | CO[Si](OC)(OC)c1ccccc1 | inactive
8 | Cc1cccc(C(=O)O)c1 | inactive
9 | CCc1ccc2c(c1)C(=O)c1ccccc1C2=O | inactive
10 | SCCc1cnccn1 | inactive
11 | O=c1[nH]c(=O)c2[nH]c(=O)[nH]c2[nH]1 | inactive
12 | c1ccc(CCCc2ccncc2)cc1 | inactive
13 | Cc1ccc2c(c1)C(=O)c1ccccc1C2=O | inactive
14 | N=c1ccn2c(n1)O[C@H]1[C@H](O)[C@@H](CO)O[C@H]12 | inactive
15 | O=C1CCCC1 | inactive
16 | O=C1CCC(=O)N1Cl | inactive
17 | CC(C)=CCC/C(C)=C\C#N | inactive
18 | O=c1cc[nH]c(=S)[nH]1 | inactive
19 | CCC(Cc1ccccc1)(C(=O)c1ccc(N2CCOCC2)cc1)N(C)C (stereo not given) | inactive
20 | COc1ccc(-c2coc3cc(O)ccc3c2=O)cc1 | inactive

Row | SMILES | outcome
21 | CC1=Nc2ccc3ccccc3c2C1(C)C | inactive
22 | OCCN(CCO)c1ccccc1 | inactive
23 | CCCCC(CC)CCC(CC(C)C)OS(=O)(=O)O (stereo not given) | inactive
24 | CCCCC(CC)COCC1CO1 (stereo not given) | inactive
25 | NC(=O)NNC(N)=O | inactive
26 | CN(C)c1ccc(C(=N)c2ccc(N(C)C)cc2)cc1 | inactive
27 | O=C1CCCCCN1SSN1CCCCCC1=O | inactive
28 | CCCCCCCCCCc1ccccc1 | inactive
29 | O=C1CCCC(=O)O1 | inactive
30 | CC(=O)Nc1nnc(S(N)(=O)=O)s1 | inactive
31 | C=CC(C)(CCC=C(C)C)OC(=O)CC(C)C (stereo not given) | inactive
32 | COC(=O)/C=C\C(=O)O | inactive
33 | O=C(O)c1cc(Cl)cc([N+](=O)[O-])c1Cl | inactive
34 | O=C1CCCN1CCO | inactive
35 | C[Si](C)O[Si](C)(C)O[Si](C)(C)O[Si](C)C | inactive
36 | CC(C)(C)c1n[nH]c(=O)n(N)c1=O | inactive
37 | CC=CC(F)(F)C(F)(F)C(F)(F)F | inactive
38 | CC(C)COC(=O)C=Cc1ccccc1 | inactive
39 | CC(C)(C)C(=O)C=Cc1ccc(Cl)cc1 | inactive
40 | Cc1ccc(N)c([N+](=O)[O-])c1 | inactive
